Bioassay records (PubChem)
D1 PAM: Potentiators of Human D1 Dopamine Receptor: qHTS | HEK293 TREx D1 cells, calcium flux, dopamine EC20 potentiation | potentiation, % at 10 µM | 360,000 tested, 0.036% active | AID 504651, 2011; in the data active = potentiation above about 30%; also: 0% is about no effect
Target sequence (P21728 whole entry, looked up): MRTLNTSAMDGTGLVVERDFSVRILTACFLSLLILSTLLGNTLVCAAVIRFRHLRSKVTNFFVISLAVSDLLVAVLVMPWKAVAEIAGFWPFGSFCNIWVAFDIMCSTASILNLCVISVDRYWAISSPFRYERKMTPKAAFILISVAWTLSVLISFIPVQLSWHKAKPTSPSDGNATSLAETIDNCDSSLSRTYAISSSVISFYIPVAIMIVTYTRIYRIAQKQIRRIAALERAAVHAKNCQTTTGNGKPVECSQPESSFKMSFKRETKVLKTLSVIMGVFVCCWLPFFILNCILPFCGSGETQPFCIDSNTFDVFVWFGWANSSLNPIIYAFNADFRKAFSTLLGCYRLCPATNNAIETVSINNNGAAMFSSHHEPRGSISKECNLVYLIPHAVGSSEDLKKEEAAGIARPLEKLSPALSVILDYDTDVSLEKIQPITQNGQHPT
TRHR agonist: qHTS for Small Molecule Agonists and Allosteric Enhancers of Human TRH Receptor: Primary Screen for Agonists; Thyrotropin-releasing hormone receptor (Homo sapiens), P34981; TRHR cells, calcium flux fluo-8, FDSS agonist mode; activation, % at 2 µM; 360,000 tested, 0.18% active; also: 0% is about no effect
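TRHR-expressing cells loaded with fluo-8 calcium dye; 23 nL library compound pin-transferred, kinetic FDSS fluorescence (Ex 480/Em 530) recorded about 180 s for agonist-induced calcium release, before a 10 nM TRH EC20 addition for potentiator mode.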
D1 antag: Antagonist of Human D 1 Dopamine Receptor: qHTS; D(1A) dopamine receptor (Homo sapiens), P21728; HEK293 TREx D1 cells, calcium flux, dopamine EC80; active compounds read low; activity change, negative = inhibition, % at 10 µM; 360,000 tested, 3.2% active; in the data active = activity change below about -30%; also: % is scaled to controls: 0 for no effect and ±100 for the full control effect
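Calcium flux readout: force-coupled, inducible Hek293 Trex D1 line, cells induced overnight at 30 C with tetracycline, dye-loaded 30–90 min at RT. Antagonism scored against EC80 dopamine challenge given 180 s after compound.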
D1 agonist: Allosteric Agonists of the Human D1 Dopamine Receptor: qHTS | D(1A) dopamine receptor (Homo sapiens), P21728 | activation, % at 2 µM | 360,000 tested, 1% active | HEK293 T-REx D1 cells, calcium flux, agonist mode; also: 0% is about no effect
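Tetracycline-induced HEK293 TREx D1 cells, force-coupled to calcium signalling, were dye-loaded with a no-wash calcium kit. Compound was pin-added after a 10 s baseline. Fluorescence was read kinetically at 1 cycle/s for 180 s, with calcium rises flagged as agonism.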
TRHR enhancer: qHTS for Small Molecule Agonists and Allosteric Enhancers of Human TRH Receptor: Primary Screen for Enhancers. Thyrotropin-releasing hormone receptor (Homo sapiens), P34981. TRHR cells, fluo-8 calcium fluorescence, EC20 TRH enhancement. enhancement, % at 2 µM. 360,000 tested, 0.66% active. AID 493056, 2011; in the data active = enhancement above about 30%; also: 0% is about no effect
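Enhancer read-out: after compound pinning and an initial kinetic agonist-mode read, an EC20 of TRH (10 nM final) was injected and fluo-8 calcium signal (Ex 480/Em 530) followed at 1 s/cycle for 100 cycles in TRHR-expressing cells.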
* marks the source's active call; other numbers are inactive results; . = no result given; ! = not confirmed by another sample. This is a sample that favours compounds with a hit; in the whole collection about 4.7% have one here. Rule as the data show it, unless noted: active = activation above about 30%; inactive = the rest.

SMILES	D1 PAM	TRHR agonist	D1 antag	D1 agonist	TRHR enhancer
Cn1c(=O)c2sccc2n2c(CCCC(=O)Nc3ccc(Oc4ccccc4)cc3)nnc12	-5	0	0	0	-9
CC(C)(C)c1ccc(C(=O)Nc2cccc([N+](=O)[O-])c2)cc1	-4	1	-16	10	3
CC(=O)c1c(C)[nH]c(C(=O)Nc2nc(-c3ccc(-c4ccccc4)cc3)cs2)c1C	-5	0	-11	5	-1
Cc1onc(-c2ccccc2)c1C(=O)OCC(=O)Nc1ccccc1	1	0	-12	5	15
COc1ccc(NC(=O)Nc2ccc(C(C)C)cc2)cc1	-9	0	-37*	0	-15
COc1cccc(Cn2c(N)c(C#N)c3nc4ccccc4nc32)c1OC	-2	-1	-43*	7	8
COc1ccc2cc(C(N)=O)c(=Nc3ccccc3)oc2c1	-2	0	1	1	8
CCCCCN1CC(=O)N2Cc3[nH]c4ccccc4c3C[C@H]2C1=O	-2	0	-5	5	1
COc1ccc(NC(=O)c2cc(OC)c(OC)c(OC)c2Br)cc1OC	-5	0	-11	3	39*
CCN(CC)CCNC(=O)c1sc2ncccc2c1-n1cccc1	0	1	-36*	5	1
CCCCSCCCNC(=O)c1c[nH]c2ccc(S(=O)(=O)Nc3cccc(OC)c3)cc2c1=O	-2	1	-5	3	3
COc1cccc2sc(N3CCN(C(=O)c4ccc([N+](=O)[O-])o4)CC3)nc12	1	-1	5	2	0
Cc1ccc(Cl)c(OCC(=O)NC2CCN(Cc3ccccc3)CC2)c1	-2	-1	-10	-1	6
CC(C)CCNC(=S)Nc1ccc([N+](=O)[O-])cc1	-3	3	-46*	34*	-11
O=[N+]([O-])c1ccc(C2=NN(c3ccccc3)C(c3ccco3)C2)cc1 (configuration not stated)	-10	59*	-67*	296*	2
C=CCNC(=O)c1ccc(C2SCC(=O)N2Cc2ccccc2)cc1 (configuration not stated)	-7	0	-2	1	-2
CCNC(=O)CSc1nc(-c2ccc(F)cc2)cs1	-7	0	-31*	0	-2
Cc1ccc(CNC(=O)CSCc2ccc(F)cc2)cc1	-1	0	-36*!	1	-5
O=c1c2[nH]c3cccc(Cl)c3c2ncn1CC1CCCO1 (configuration not stated)	-9	-1	-30*	2	-4
NS(=O)(=O)c1ccc(NC(=O)c2ccc(-c3ccccc3)cc2)cc1	12	0	10	6	-3
COc1ccc(Cn2ccnc2SCC(=O)NC2CCCC2)cc1	4	0	-67*!	6	-5
Cc1cccc2sc(N(Cc3cccnc3)C(=O)CCc3ccccc3)nc12	6	-1	.	56*	12
COc1ccc2nc(/N=C\N(C)C)sc2c1	-4	0	-23	2	5
Cc1c(Cl)cccc1NC(=O)Cn1cnc2nc3c(cc2c1=O)CCCC3	-1	0	13	1	-2
Cc1ccc(NC(=S)NC2CCSc3ccccc32)cc1 (configuration not stated)	-6	-1	-38*	23	13
SMILES	D1 PAM	TRHR agonist	D1 antag	D1 agonist	TRHR enhancer
Cc1ccc(N(CC(=O)Nc2cc(C)ccc2C)S(C)(=O)=O)cc1	1	0	-38*	3	-3
Cc1nc(-c2ccccc2)sc1-c1ccc(SCC(=O)Nc2ccccc2)nn1	-5	1	-2	0	2
CCCOC(=O)c1ccc(NC(=O)c2cc(OC)c(OC)c(OC)c2Br)cc1	-6	1	-36*	1	3
O=C(Nc1ccc(Cl)cn1)c1cccc(S(=O)(=O)N2CCCCC2)c1	.	-2	7	31*	11
CN(C)c1ccc(/C=C/c2ccc3ccccc3n2)cc1	2	38*	-5	139*	16
O=C(Nc1sc2c(c1C(=O)NCc1cccnc1)CCCC2)c1ccco1	4	0	-32*	2	3
O=C(CSc1nc(-c2cccs2)nc2cc(=O)[nH]n12)Nc1cccc(C(F)(F)F)c1	-2	-1	-38*	6	-2
Clc1ccccc1N=C1SCCS1	8	-1	7	36*	-3
NCCCCCc1nnc(SCc2ccc(F)cc2)o1	-5	1	3	0	0
O=C(O)COc1ccc(/C=N/NC(=O)COc2nsnc2N2CCOCC2)cc1	-4	-2	-5	3	-3
COc1ccc(N)c2c1C(=O)c1ccccc1C2=O	4	-1	-2	3	5
COCC1CCN(Cc2cn(C)nc2-c2cccc(Cl)c2)C1 (configuration not stated)	-1	0	-42*	3	8
CC(C)(C)c1ccc(C(=O)Nc2sc3c(c2C#N)CCC(C(C)(C)C)C3)cc1 (configuration not stated)	-1	-2	2	0	26
CCCCc1ccc(N/C(N)=N/c2nc(C)cc(C)n2)cc1	4	23	-8	64*	-3
COC(=O)Cn1c(CN2CCC(Cc3ccccc3)CC2)nc2c1c(=O)n(C)c(=O)n2C	-7	-1	-36*	17	-2
Cc1ccc(-n2c(C)cc(C=C(C#N)C#N)c2C)cc1	-4	0	-46*	7	-10
O=S(=O)(c1cc(F)ccc1F)N1CCN(c2ccccn2)CC1	0	0	-52*	0	6
Cc1ccc(S(=O)(=O)Nc2ccc3c(c2)OCCO3)cc1	3	0	-21	8	0
COc1ccccc1-c1c(C)nn2c(C)cc(C)nc12	-2	-1	-36*	-2	5
COc1ccc2[nH]c(=O)c(CN(Cc3nnnn3Cc3ccccc3)CC3CCCO3)cc2c1 (configuration not stated)	-5	-1	-4	0	-6
COc1cc(C)c(C)cc1S(=O)(=O)Nc1cccc(-c2ccc(N3CCOCC3)nn2)c1	-3	0	-69*	-2	-23
Cc1ccc2c(c1)C(=O)OC(C(=O)Nc1ccccc1C(=O)O)C2 (configuration not stated)	2	-1	-5	4	-2
CN(N)c1nc(C(F)(F)F)nc2ccccc12	3	0	-3	-1	0
Cc1ccc2nc(SCC(=O)NCc3ccc(F)cc3)[nH]c2c1	-9	-2	-45*	51*	1
